{"source": "PubChem BioAssay (NCI)", "note": "About 83,000 compounds went through this panel and 20% of them were active in at least one assay; those are over-represented in the sample as a whole.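 The endpoint reported here, percent growth, reads 100 for growth as untreated, 0 for no net growth and -100 for all cells dead.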 Activity calls are given as the source filed them. How the source made its calls: active means growth percent below 10; inactive means the rest."}
{"system": "KM12 colon", "assay": "NCI-60 one-dose screen, 48 h (100 = growth as untreated, 0 = no growth, -100 = all killed)", "conditions": "10 µM unless noted"}
{"smiles": "C#CCOc1cc(N(CC)CC)ccc1C(C(=O)NC(C)(C)C)N(C(=O)C1CCc2cc(F)ccc2O1)c1ccc(F)c(Cl)c1", "note": "(stereo unspecified)", "growth": "57.5% (inactive)"}
{"smiles": "COc1cc2c(c(OC)c1OC)C(=O)CC(c1cccc(NC(=O)c3cc(NC(=O)[C@@H](N)CO)ccc3C)c1)O2", "note": "(stereo partly specified)", "growth": "108% (inactive)"}
{"smiles": "O=C(O)Cn1c(O)c(/C=C2/C=c3cc4c(cc3=NC2=O)OCCO4)sc1=S", "growth": "104% (inactive)"}
{"smiles": "CC(C)CSc1nc(NCCc2c[nH]c3ccccc23)c(C#N)c(-c2ccc(Cl)cc2)n1", "growth": "35.1% (inactive)"}
{"smiles": "C=C1CCC2C3(C)COC(c4ccccc4)OC3CCC2(C)C1CC(Sc1ccccc1)C1=CCOC1=O", "note": "(stereo unspecified)", "growth": "47.5% (inactive)"}
{"smiles": "O=C1c2c(c3c4cc(F)ccc4oc3c3[nH]c4ccc(Br)cc4c23)C(=O)N1O", "growth": "34.5% (inactive)"}
{"smiles": "C#C[C@]1(O)CC[C@H]2[C@@H]3CC=C4c5sc(-c6ccc(O)c(O)c6)nc5CC[C@]4(C)[C@H]3CC[C@@]21C", "growth": "-76.3% (active)"}
{"smiles": "COc1ccc(N2N=C(c3ccc4c(c3)OCO4)CC2c2cccc(NC(=O)CCCNS(=O)(=O)c3ccc(F)cc3)c2)cc1", "note": "(stereo unspecified)", "growth": "41.3% (inactive)"}
{"smiles": "CN(C)CCn1c2ccccc2c2nc3cc(C(F)(F)F)ccc3nc21", "growth": "42.9% (inactive)"}
{"smiles": "O=C(COc1ccc(NC(=O)Nc2ccc(Cl)c(Cl)c2)cc1)N=Nc1c(O)[nH]c2ccccc12", "growth": "-38.3% (active)"}
{"smiles": "CC1(C)CC[C@]2(C(=O)O)CC[C@]3(C)C(=CCC4[C@@]5(C)C[C@@H](O)[C@@H]6OC(c7cccc(Br)c7)OC[C@@]6(C)C5CC[C@]43C)C2C1", "note": "(stereo partly specified)", "growth": "20.8% (inactive)"}
